Assay outcomes: PubChem, National Center for Advancing Translational Sciences (NCATS)
NPC1 promoter act = activators of NPC1 promoter. Huh7 NPC1 promoter luciferase reporter, 24 h. Potency, µM (titrated, usually from 9.22 µM), for inactives: at the top dose activation, most hits filed as activators. actives 2.4% (n = 320,000); further: % of control where 0% means no effect; nearly all actives have a fitted effect of over 60% in size
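NPC1 promoter–luciferase Huh7 cells; 24 h compound; luminescence.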
FLuc counter = counter-screen for miR-21 project: firefly luciferase inhibitors or activators; P08659; purified FLuc, Km substrates, luminescence inhibition; Potency, µM (titrated, usually from 57.5 µM), inactives show at the highest dose activity change, negative = inhibition, usual class: inhibitors; actives 6.9% (n = 360,000); AID 588342;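 further: plate controls were vehicle for no effect and reference inhibitor for full effect; nearly all actives have a fitted effect of over 55% in size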
Target sequence (P08659 whole entry, looked up): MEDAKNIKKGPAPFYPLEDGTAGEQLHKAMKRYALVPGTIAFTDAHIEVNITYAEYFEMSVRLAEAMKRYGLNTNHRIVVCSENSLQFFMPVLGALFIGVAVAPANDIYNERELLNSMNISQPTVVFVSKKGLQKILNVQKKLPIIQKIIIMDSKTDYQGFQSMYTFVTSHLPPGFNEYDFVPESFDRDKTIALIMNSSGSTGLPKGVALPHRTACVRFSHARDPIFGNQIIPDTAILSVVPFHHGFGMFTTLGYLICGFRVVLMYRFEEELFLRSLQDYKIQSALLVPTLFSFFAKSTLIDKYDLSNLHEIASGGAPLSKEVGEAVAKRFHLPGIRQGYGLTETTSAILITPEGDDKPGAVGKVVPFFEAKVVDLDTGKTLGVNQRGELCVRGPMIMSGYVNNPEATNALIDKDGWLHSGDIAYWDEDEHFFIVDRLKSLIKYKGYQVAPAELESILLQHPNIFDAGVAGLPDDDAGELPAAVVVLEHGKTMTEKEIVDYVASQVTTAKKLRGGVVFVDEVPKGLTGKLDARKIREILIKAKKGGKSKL
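Purified P. pyralis luciferase (10nM final) with 10uM D-luciferin and 10uM ATP (Km levels) in 50mM Tris acetate pH 7.5, 10mM Mg acetate, 0.01% Tween-20, 0.05% BSA; qHTS 6-point titration, ~60 µM downward; luminescence read.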
Rab9 prom act = Rab9 promoter activation | Huh7 Rab9 promoter-luciferase reporter, luminescence, 24 h | Potency, µM (doses to about 9.22 µM), for the others: top-dose activation, negative = inhibition, most hits filed as activators | actives 2.8% (n = 320,000) | AID 485297; further: % of control where 0% means no effect; nearly all actives have a fitted effect of over 60% in size
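Huh7 reporter line, Rab9 promoter upstream of luciferase. Compound exposure 24 h at 37 °C in reduced-serum medium with 10% FBS. Read-out: luminescence.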
ELG1 genotoxic = inducers of genotoxicity in HEK293T ELG1-luciferase cells. HEK293T ELG1-luciferase reporter, luminescence, 16 h. Potency, µM (top dose mostly 46 µM), for inactives: top-dose activity change, positive = activation, most hits filed as activators. actives 1.3% (n = 330,000); further: % of control where 0% means no effect; nearly all actives have a fitted effect of over 60% in size
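HEK293T cells expressing luciferase-tagged ELG1 were exposed to compound or DMSO vehicle for 16 hr at 37 °C and 5% CO2. Luciferase activity was then measured with ONE-Glo after 30 min at room temperature.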
SMN2 splice enh = SMN2 splice variant enhancement; actives 2.8% (n = 210,000); Potency, µM (series often up to 46.1 µM), for the others: at the highest dose activity change, positive = activation, most hits filed as activators; AID 1458; HEK293 SMN2-luciferase splicing reporter, luminescence, 30-36 h; further: % of control where 0% means no effect; nearly all actives have a fitted effect of over 55% in size
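HEK293 cells carry an SMN2 minigene-luciferase reporter in which exon 7 inclusion puts luciferase in frame. Cells were seeded at 2000 cells/well, attached for 10-12 hours, then exposed to compounds for 30-36 hours at 37C before ONE-Glo luminescence.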
An asterisk follows results filed as active; ? = inconclusive; · = no result shown; [ ] = dose if it differs, or a comment. Sampled rows, rich in hits. Any-hit rate of the full collection: about 7.4%. The call rests on the fitted dose curve; in most records, active means well fitted curve in the direction sought with a large enough effect; inconclusive means small, poorly fitted or top-dose-only effect, or another doubt; inactive means no such curve, though single readings can be large; an effect the other way counts as inactive or inconclusive. Potency means the concentration at half of the fitted maximal effect.

SMILES	NPC1 promoter act	FLuc counter	Rab9 prom act	ELG1 genotoxic	SMN2 splice enh
c1c2c(cc3sc(N4CCOCC4)nc13)OCO2	2.8µM*	6µM*	1.1µM*	?	11µM*
Cc1cc(C(=O)COC(=O)CCc2nc3ccccc3c(=O)[nH]2)c(C)n1CC1CCCO1 (stereo not given)	0%	?	-4%	8%	·
O=[N+]([O-])c1ccccc1CCc1cnc(Cl)s1	0%	-1%	-4%	1%	·
COc1cc(OC)cc(-c2nnc(SCC(=O)Nc3cccc(C(=O)O)c3)s2)c1	4%	15µM*	15%	-3%	8%
Clc1nc2ccccc2cc1/C=N/Nc1nc2ccccc2[nH]1	3.5µM*	0.19µM*	2.5µM*	?	7.9µM*
Cc1cc(-c2nnc(CCC(=O)NCCc3ccccc3F)o2)no1	2%	-4%	6%	4%	·
COc1ccc2c(c1)c(=O)oc1c(C)c(OCc3ccc(C(=O)O)cc3)ccc12	-5%	24µM*	7%	3%	·
COc1ccccc1C(=O)COC(=O)c1ccccc1O	-11%	21µM*	13%	16%	5%
COc1ccc(NC(=S)N2CCC(C(=O)c3ccc(OC)cc3)CC2)cc1	-1%	12µM*	0%	-12%	·
CC(=O)Oc1ccc(C(=O)Nc2cccc(C(=O)Nc3ccccc3C(=O)O)c2)cc1	-3%	11µM*	2%	-6%	·
Cc1nc(-c2cccc(N)c2)cs1	11%	-15%	-1%	19%	7%
Cc1ccc(C(=O)O)cc1S(=O)(=O)N1CCC(C(=O)O)CC1	0%	1%	0%	-1%	11µM*
COc1ccc(C2=CC(c3sccc3C)n3nnnc3N2)cc1 (stereo not given)	2.8µM*	-10%	2.8µM*	?	20%
Cc1cc(/C=N/NC(=O)c2cccc(N(C)C)c2)c(C)n1-c1cc(C(=O)O)cc(C(=O)O)c1	17%	24µM*	?	?	?
Cc1nn(S(=O)(=O)c2ccc(F)cc2)c(C)c1S(=O)(=O)N1CCCCC1	-4%	4%	1%	2%	·
O=C(CS(=O)(=O)c1ccc(F)cc1)Nc1nccs1	-6%	-1%	0%	1%	·
COc1c(C(=O)Nc2ccc(Br)cn2)ccc2ccccc12	18%	5.4µM*	?	?	·
Cc1c(NC(=O)c2cccc(NC(=O)COc3ccccc3C#N)c2)c(=O)n(-c2ccccc2)n1C	2.2µM*	1.3µM*	4µM*	-3%	·
O=C1CCCc2oc3c(c21)CCCC3	-4%	-2%	2%	-7%	-9%
Cc1nc2c(-c3ccccc3)c(C)nn2c(SCC(N)=O)c1Cc1ccccc1	-4%	-2%	-3%	6%	·
O=[N+]([O-])c1cccc(-c2ncc3ccccn23)c1	1%	-16%	?	17%	5%
CCCC(=O)c1ccc2c(c1)OCCO2	11%	?	19%	20%	17%
COc1ccc(Nc2nnc(SCC3CCCCO3)s2)cc1 (stereo not given)	13%	?	22%	4%	30%
Cc1ccc(/C=C2\Oc3cc(OCC(=O)NN)ccc3C2=O)o1	1%	2.1µM*	-5%	0%	·
O=C(Nc1ccc(O)c(-c2nc3ccccc3s2)c1)C1=COCCO1	0%	-16%	-1%	0%	-17%
SMILES	NPC1 promoter act	FLuc counter	Rab9 prom act	ELG1 genotoxic	SMN2 splice enh
Cc1nn(-c2ccccc2)c(Cl)c1/C=N/NC(=O)c1ccnn1C	1.4µM*	2.7µM*	2.8µM*	15µM*	·
O=C(NCc1cccs1)c1ccc(CSc2nc3cccnc3n2Cc2ccc(F)cc2)cc1	·	-13%	·	·	·
COc1ccc(-c2nc3ccc(C)cn3c2NCc2ccc3c(c2)OCO3)cc1	28%	13µM*	?	12%	-87%
C(=N\NC1=Nc2cccc3cccc1c23)/c1ccccc1	4µM*	1.7µM*	4.5µM*	?	4µM*
O=C(NCCSc1ccc(Br)cc1)c1ccc2nc[nH]c2c1	2%	-13%	6%	-3%	·
COc1ccc(NC(=O)CSC2=Nc3ccccc3C3=NC(Cc4ccccc4)C(=O)N23)cc1 (stereo not given)	·	-2%	·	·	·
O=C(CNC(=O)c1ccccc1C(=O)O)c1ccccc1	2.8µM*	12µM*	3.5µM*	?	-8%
O=C(Nc1ccc(F)cc1)Nc1nnc(-c2ccco2)s1	?	-19%	2.8µM*	20%	19%
CC[C@@]12CCCN3CCc4c(n(c5ccccc45)C(=O)C1)[C@H]32	·	·	·	·	-1%[9.22 µM]
COc1ccc2c(CC(=O)Nc3ccc(OC)c(S(=O)(=O)N4CCOCC4)c3)coc2c1	2%	17µM*	-1%	14%	3%
COc1cc(/C=C/c2ccc3cccc(O)c3n2)ccc1O	?	6.7µM*	3.2µM*	16µM*	·
COc1cc(/C=C2\CC/C(=C\c3ccc(OCCO)c(OC)c3)C2=O)ccc1OCCO	-3%	-9%	-2%	-4%	-24%
O=C(CNC(=O)c1cccs1)NCC(=O)OCc1c(F)cccc1Cl	-3%	-9%	6%	-1%	-23%
COc1cccc(NC(=S)Nc2cc(C)cc(C)n2)c1	4%	2.1µM*	5%	14%	·
NC(=O)C1CCN(C(=O)c2cc3c(s2)CCCCC3)CC1	?	?	3.5µM*	18%	·
O=C(CSc1ccc(-c2cccs2)nn1)Nc1ccccc1C(F)(F)F	·	-17%	·	·	·
c1ccc(-c2nnc(-c3ccccc3)nn2)cc1	3.2µM*	0.38µM*	1.3µM*	?	·
CCOC(=O)c1c(C)[nH]c(C)c1C(=O)COC(=O)c1ccc(Cl)nc1	·	·	·	1%	·
COc1ccc(NC(=O)CC2CCCCC2)cc1OC	9%	-13%	19%	10%	-3%
COc1ccc2cc3cc(C(=O)NCCCN4CCc5ccccc5C4)sc3nc2c1	?	9.5µM*	4.5µM*	7%	16µM*
Cc1ccc(N(Cc2ccccc2)C(=O)c2cc(S(=O)(=O)N3CCOCC3)ccc2Cl)cc1	-4%	?	-4%	?	·
CCOc1ccc(C(=O)Nc2cc(-c3nc4ccccc4[nH]3)ccc2C)cc1[N+](=O)[O-]	-1%	8.5µM*	-2%	-7%	-20%
Cc1c(C(=O)NCCc2ccc3c(c2)OCCO3)oc2ccccc12	-2%	19µM*	9%	-1%	-13%
CCCN1C(=O)c2ccc(C(=O)Nc3cc(C)ccc3O)cc2C1=O	2.2µM*	3.4µM*	?	?	·
CC1CCN(C(=O)CCCOc2cc(=O)n(C)c3ccccc23)CC1	-3%	-2%	-5%	18µM*	?
SMILES	NPC1 promoter act	FLuc counter	Rab9 prom act	ELG1 genotoxic	SMN2 splice enh
Cc1nc(-c2ccccc2)nc(-c2ccccc2)n1	-2%	-11%	-1%	2%	·
O=C(Nc1cccc(Br)c1)c1cccc(OC(=S)N2CCOCC2)c1	-4%	-11%	3%	-10%	·
O=C(/C=C/c1ccco1)Nc1scc(-c2ccccc2)c1C(=O)O	0.45µM*	4.8µM*	0.5µM*	?	·
CC(C)(C)n1ncc2c(=O)n(CC(=O)c3ccccc3)cnc21	?	24µM*	4.5µM*	15%	13µM*
CCN(CC)S(=O)(=O)c1ccc(C(=O)Oc2cc(C)[nH]c(=O)c2[N+](=O)[O-])cc1	-3%	3%	-2%	1%	3%
CCCC(=O)Nc1ccc(C)c(O)c1	-3%	-1%	-2%	1%	-5%
CCOc1ccccc1/C=C/c1nc2ccccc2[nH]c1=O	3.2µM*	-10%	4µM*	5%	·
